Source: PubChem BioAssay (SRMLSC)
Spn MK inh = inhibitors of Streptococcus pneumoniae mevalonate kinase; inhibition, % at 10 µM; 65,000 tested, 0.48% active; purified MK, PK/LDH-coupled NADH absorbance 340 nm;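 active means ranked among the strongest by inhibition in the single 10 µM screen, a fixed top-ranked set picked for dose follow-up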
Autofluor 339 = intrinsic fluorescence of library compounds, ex339/em460 – biochemical, MLSMR library, data from DPM-DC assay, artefact control, profiling panel; compound autofluorescence, ex339/em460 nm, NADH buffer; active compounds read high; 1 = no-compound wells, NADH background; 65,000 tested, 5.5% active; AID 709; fluorescence fold increase at 10 µM;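 active means at 10 µM, mean starting fluorescence two-fold or more over control wells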;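 further: signal is the first read of a kinetic run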
Spn DPM-DC inh = S. pneumoniae DPM-DC inhibition | purified DPM-DC, PK/LDH coupled NADH fluorescence | calls only at 10 µM | 65,000 tested, 0.49% active;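 active means the 320 compounds with the highest percent inhibition in the single-dose primary screen, excluding strongly autofluorescent ones, cut at about 32% in these data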;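 further: kinetic rate of NADH fluorescence loss reporting ADP formed by the decarboxylase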
Abs 340nm = absorbance at 340 nm; 65,000 tested, under 10 active; compound absorbance at 340 nm, fold over control; fold change at 10 µM;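 active means at 10 µM dose, initial 340 nm absorbance at least 2 fold that of control wells; inactive means change under 2 fold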;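 further: initial absorbance extrapolated from kinetic A340 decline of NADH oxidation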
NADH enzymes = blocks coupling enzymes of NAD/NADH assays; coupled PK/LDH NADH assays, four targets; IC50, µM (titrated, usually from 10 µM), inactives show at the highest dose inhibition; 65,000 tested, 0.02% active; AID 774;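 active means single-dose screening hits from any of four coupled enzyme assays that gave an IC50 when retested across doses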;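 further: the DPM-DC format reads NADH fluorescence rather than 340 nm absorbance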
PMK inhibit = S. pneumoniae PMK inhibition. AID 539. inhibition, % at 10 µM. purified PMK, PK/LDH-coupled NADH absorbance 340 nm. 65,000 tested, 0.49% active;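 active means top-ranked compounds by inhibition in the single 10 µM screen, taking a fixed number of the strongest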;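 further: 0% = full reaction with DMSO carrier and 100% = background rate without enzyme reaction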
* hit, by the source's call; i = inactive; . = no result shown; + = active, no number. The list is not random: actives were taken first. Their share in the collection is about 6.8%.

SMILES	Spn MK inh	Autofluor 339	Spn DPM-DC inh	Abs 340nm	NADH enzymes	PMK inhibit
COC(=O)c1c(NC(=O)c2ccoc2C)sc2c1CCC2	5.0	2.44*	+	1.09	14.0%	4.0
Cc1cccc(-n2c(=O)[nH]c3c(C(N)=O)nc(CC(C)C)nc32)c1	0.0	5.11*	.	1.04	5.0%	9.0
COCCCNC(=O)CCC(=O)Nc1ccc2nc(N3CCOCC3)cc(C)c2c1	9.0	4.72*	.	1.06	9.0%	8.0
CCCS(=O)(=O)N1CCN(Cc2ccccc2OCC)CC1	0.0	1.07	i	1.07	0.0%	0.0
Cn1c(=O)c2c(nc(SCC(=O)N3CCc4ccccc43)n2Cc2ccccc2)n(C)c1=O	2.0	1.06	i	1.03	4.0%	11.0
Cc1cc(S(=O)(=O)NCCCN2CCOCC2)ccc1F	0.0	1.07	i	0.97	5.0%	14.0
Cc1nn(C)c(C)c1NC(=O)c1ccc(S(=O)(=O)N(C)C)cc1	7.0	1.09	i	1.03	6.0%	7.0
Cc1cc(C)c2c(n1)nn1c(NCCCn3ccnc3)cc(C)nc21	10.0	3.91*	.	0.98	10.0%	9.0
O=C(CSc1nnc2ccccn12)NC(=O)NC1CCCCC1	5.0	1.1	i	1.01	8.0%	19.0
COc1ccc(-c2c(C)oc3c(CN4CCN(CCO)CC4)c(O)ccc3c2=O)cc1OC	0.0	3.85*	.	1.15	0.0%	0.0
C=CCn1c(=N)c(C(=O)OCC)cc2c(=O)n3cccc(C)c3nc21	0.0	2.3*	.	1.05	0.0%	0.0
c1ccc2nc(N3CCOCC3)c(N3CCOCC3)nc2c1	16.0	1.11	i	1.09	7.0%	5.0
COC(=O)c1ccc(OCC(O)CN(CC(C)C)CC(C)C)cc1 (centres undefined)	5.0	1.06	i	0.99	5.0%	9.0
CCc1nnc(NC(=O)CSc2nnc(COc3ccccc3)n2Cc2ccccc2)s1	10.0	1.76	+	1.04	20.0%	12.0
CCc1cc(=O)oc2cc(C)c3c(C)coc3c12	5.0	2.43*	i	1.07	14.0%	6.0
N#Cc1c(-c2cccnc2)c2c([nH]c1=S)CCCC2	80.0*	1.16	+	1.06	42.0%	0.0
CC1=C(C#N)C(C)C2=C(CC(C)(C)CC2=O)N1 (centres undefined)	7.0	2.12*	.	1.1	4.0%	0.0
OCCN(CCO)c1nc(N2CCCCC2)c2nc(N(CCO)CCO)nc(N3CCCCC3)c2n1	4.0	2.25*	.	1	3.0%	2.0
CCCc1cc(=O)n2c(nc3ccccc32)[nH]1	4.0	3.89*	.	1.03	4.0%	4.0
COC(=O)C1=C(C)OC(N)=C(C#N)C1c1ccccc1F (centres undefined)	13.0	1.1	i	1.02	9.0%	14.0
Cc1ccc(CNC(=O)c2cc3c(=O)n4ccccc4nc3n(CC3CCCO3)c2=N)cc1 (centres undefined)	1.0	2.35*	.	1.03	5.0%	8.0
Cc1cc(C)n2nc(C(=O)NCc3ccco3)nc2n1	5.0	1	i	0.97	5.0%	0.0
CCOc1ccccc1C(=O)N(C)Cc1cc2cc(OC)ccc2[nH]c1=O	9.0	2.69*	i	1.06	9.0%	1.0
Fc1cccc(-c2cc3nc4c(c(N5CCN(c6cnccn6)CC5)n3n2)CCCC4)c1	10.0	2.36*	.	0.99	5.0%	12.0
COCCCNC(=O)c1cc2c(-c3ccc(Cl)cc3)nn(C)c2s1	1.0	2.16*	.	1.15	1.0%	0.0
SMILES	Spn MK inh	Autofluor 339	Spn DPM-DC inh	Abs 340nm	NADH enzymes	PMK inhibit
CC1(C)CC(=O)C(C=NCCN2CCN(C(=O)C34CC5CC(CC(C5)C3)C4)CC2)=C(O)C1	0.0	1.07	i	1	2.0%	6.0
CN(C(=O)c1cccc(C#N)c1)c1nnc(C2CCOC2)s1 (centres undefined)	0.0	1.02	i	1.04	7.0%	21.0
CCOC(=O)c1[nH]c2ccc(C)cc2c1NC(=O)CN1CCCCC1	10.0	1.75	i	1.01	6.0%	2.0
CCOC(=O)c1sc(C)c(C(N)=O)c1NC1=NCCCCC1	7.0	2.04*	i	1.1	11.0%	8.0
CCOC(=O)Nc1ccc2c(C)cc(=O)oc2c1	12.0	3.67*	.	1.16	9.0%	5.0
COCCn1c(=S)[nH]c2ccc(N(C)C)cc2c1=O	3.0	3.81*	i	1.14	14.0%	13.0
COc1cc(CN2CCC(C(=O)N3CCN(c4ccccc4F)CC3)CC2)ccc1O	6.0	1.94	i	1.06	2.0%	0.0
N#Cc1nc(-c2ccco2)oc1NCc1cccnc1	16.0	2.07*	i	1.04	19.0%	20.0
Cc1nc(Sc2nnnn2C)c2c3c(sc2n1)CCC3	11.0	2.12*	.	1.06	11.0%	10.0
CCCCCOc1ccc(C2C(C(C)=O)=C(C)Nc3ncnn32)cc1OC (centres undefined)	8.0	1.06	i	1.02	8.0%	16.0
Cc1ccc2[nH]c3c(=O)n(CCCN4CCOCC4)cnc3c2c1	10.0	2.74*	i	1.07	12.0%	0.0
COc1ccc(OCC(=O)N2CCN(c3nnc(-c4ccccc4)c4ccccc34)CC2)cc1	1.0	1.13	i	1.06	9.0%	26.0*
O=C(OCCN1C(=O)CCC1=O)c1ccc(S(=O)(=O)N2CCCCC2)cc1	4.0	1.14	i	1.04	1.0%	0.0
Cc1ccc2c(c1)nc(NCCO)n2C	4.0	2.08*	i	1.03	10.0%	13.0
COCCNC(=O)c1cc2c(-c3ccc(Cl)cc3)nn(C)c2s1	0.0	2.16*	.	1.06	4.0%	7.0
CN(C(=O)c1ccccn1)c1nnc(-c2ccncc2)s1	11.0	2.26*	.	0.98	4.0%	9.0
CCN=C1Cn2c(nc3scc(-c4ccccc4)c3c2=O)CN1CC	0.0	2.37*	i	1.03	4.0%	4.0
O=C(CSc1nnc(-c2ccccc2)o1)Nc1ccccc1F	5.0	1.05	i	1.04	3.0%	4.0
CCN(CC)S(=O)(=O)c1ccc2c(c1)c(=O)c(C(=O)N1CCOCC1)cn2C	4.0	0.99	i	1.02	6.0%	12.0
O=C(c1ccco1)N1CCN(CC(O)COc2ccc3oc4ccccc4c3c2)CC1 (centres undefined)	3.0	1.03	i	0.98	5.0%	12.0
CCOC(=O)c1c(NC(=O)c2ccco2)sc2c1CCCCC2	0.0	2.13*	.	1.12	8.0%	15.0
CC1(C)NC(=O)N(CNc2cc(Cl)ccc2Cl)C1=O	6.0	1.05	i	0.99	3.0%	15.0
CCc1nc(N)c(C#N)c(-c2ccccc2OC)c1C	5.0	2.28*	i	1.05	10.0%	15.0
O=C(NC12CC3CC(CC(C3)C1)C2)c1ccccc1O	9.0	2.21*	i	1.04	7.0%	6.0
Nc1nc2n(n1)C(c1c(F)cccc1Cl)CC(c1ccc(F)cc1)N2 (centres undefined)	2.0	1.07	i	0.99	2.0%	0.0
